Active and inactive are the calls of the source.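 The calls were made as follows, unless noted: active = inhibition of the reporter signal at or above 50%; inactive = inhibition below 50%.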 Where a SMILES comes first, the peptide text is derived from it.
Tests used:
[1] = inhibitors of TNFa-induced NFkB p65 translocation, primary screen, imaging, HUVEC, MLSMR starter and 10KST1 sets (AID 438;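 active = inhibition above 20% together with a positive visual image hit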;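 also: compound added about 3h40 before a 20 min TNFalpha stimulation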;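 as to inhibition: signal is the nuclear over cytoplasmic p65 intensity ratio per well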); settings: HUVEC TNFa-induced p65 nuclear translocation; cell count: measured here: nuclei count (cytotoxicity indicator), at 2.08 µM; inhibition: at 2 µM, stronger effect = higher value, 0% TNFa-plus-vehicle, 100% no-TNFa wells
[2] = inhibitors of mutant huntingtin aggregation, primary screen, imaging, exon1htt(103Q)mCFP cells, high-content imaging (AID 483;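 active = visual image review flags a hit and inhibition of aggregation exceeds 20%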;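 also: compound exposure lasted 3 days before fixation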;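 as to nuclei count: percent of the per-plate median nuclei count of sample wells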); settings: exon1htt(103Q)mCFP cell line, aggregate imaging, at 2 µM; inhibition of aggregation: stronger effect = higher value; nuclei count: measured here: cell count, toxicity
[3] = inhibitors of E-selectin induction by TNFa, primary screen, imaging, HUVEC, immunofluorescence, MLSMR starter and 10KST1 sets (AID 487;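 active = visually confirmed hit in the image check and inhibition above 20%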;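 as to inhibition: signal is fraction of cell area covered by stained E-selectin grains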;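 as to nuclei count: 100% = median nuclei count of all wells on the same plate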); settings: HUVEC TNFalpha-induced E-selectin immunofluorescence imaging, at 2 µM; inhibition: stronger effect = higher value; nuclei count: measured here: cell number, toxicity
[4] = molecular target: Voltage-gated potassium channel subunit beta-2 (Rattus norvegicus) (UniProt P62483); experiment: KvBeta enzyme negative modulators, primary screen, biochemical, NADPH fluorescence (AID 622;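 active = fluorescence slope higher than the sample average by over 3 SD, cut at about -0.22 in these data, passing the limit was not always enough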;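 also: slope of raw intensity against log time taken from 70 to 1610 s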); settings: recombinant KvBeta, 4-cyanobenzaldehyde reduction, at 10 µM, stronger effect = higher value
Chain of Voltage-gated potassium channel subunit beta-2 (Rattus norvegicus) (P62483 whole entry, looked up): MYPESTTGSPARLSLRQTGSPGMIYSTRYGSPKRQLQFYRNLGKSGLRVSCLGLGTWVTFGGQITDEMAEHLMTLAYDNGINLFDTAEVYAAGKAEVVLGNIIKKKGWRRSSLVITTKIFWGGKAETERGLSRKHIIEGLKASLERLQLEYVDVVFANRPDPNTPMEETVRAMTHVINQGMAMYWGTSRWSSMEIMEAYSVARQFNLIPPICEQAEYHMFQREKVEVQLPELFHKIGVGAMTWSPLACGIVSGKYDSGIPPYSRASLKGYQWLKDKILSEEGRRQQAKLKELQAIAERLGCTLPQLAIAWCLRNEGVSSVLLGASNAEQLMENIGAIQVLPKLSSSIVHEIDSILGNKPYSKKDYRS

[5] = molecular target: Voltage-gated potassium channel subunit beta-2 (Rattus norvegicus) (UniProt P62483); experiment: KvBeta positive modulators, primary screen, biochemical, NADPH fluorescence (AID 623;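 active = NADPH fluorescence slope more negative than the mean of all samples by about 3 SD, 99.7% confidence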;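 also: fluorescence intensity change per second fitted from 20 to 320 s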); settings: Recombinant KvBeta, NADPH fluorescence decrease slope, 10 min; at 10 µM; stronger effect = lower value
[6] = molecular target: Alpha-2C adrenergic receptor (Homo sapiens) (UniProt P18825); experiment: modulators of alpha2C/GIRK thallium flux, primary screen, cell-based, HEK293 alpha2C/GIRK1/2 (AID 624;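 active = fluorescence slope after compound addition differing from the mean of all screened samples at 99.7% confidence, in either direction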;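 also: slope of fluorescence ratio to pre-addition baseline per second over 15 to 24 s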); settings: thallium flux BTC fluorescence, at 10 µM, actives lie on both sides
Chain of Alpha-2C adrenergic receptor (Homo sapiens) (P18825 whole entry, looked up): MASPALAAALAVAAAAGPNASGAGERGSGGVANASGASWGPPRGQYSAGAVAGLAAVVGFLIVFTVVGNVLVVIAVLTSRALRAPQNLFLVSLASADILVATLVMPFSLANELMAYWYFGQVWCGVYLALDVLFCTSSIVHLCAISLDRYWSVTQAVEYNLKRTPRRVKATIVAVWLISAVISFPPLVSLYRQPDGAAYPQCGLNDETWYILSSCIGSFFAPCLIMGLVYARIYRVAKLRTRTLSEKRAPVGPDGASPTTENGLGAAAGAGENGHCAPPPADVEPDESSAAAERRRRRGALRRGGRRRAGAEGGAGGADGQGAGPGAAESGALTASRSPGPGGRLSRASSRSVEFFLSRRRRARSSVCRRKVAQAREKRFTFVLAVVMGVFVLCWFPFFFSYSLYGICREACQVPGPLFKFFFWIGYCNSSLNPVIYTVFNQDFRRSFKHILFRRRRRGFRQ

[7] = inhibitors of Sendai virus-induced IRF3 signaling, primary screen, TLR/RLR signaling modifier project, cell-based, Sendai virus stimulus, luciferase, 10K MLSCN set (AID 602276;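 active = inhibition at or above 50% at 10 µM; inactive = inhibition below 50%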;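 also: firefly luciferase from ISG56 promoter only with Renilla not read in this screen; 0% = Sendai virus plus DMSO and 100% = medium plus DMSO without virus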); settings: HEK293 RL24 IRF3 luciferase reporter, at 10 µM, stronger effect = higher value
[8] = inhibitors of poly I:C-induced TLR3 signaling, primary screen, cell-based, poly I:C stimulus, luciferase, 10K MLSCN set (AID 602277); settings: HEK293-TLR3 RL24 IRF3 luciferase reporter, at 10 µM, stronger effect = higher value

Row | SMILES | cell count [1] | inhibition [1] | inhibition of aggregation [2] | nuclei count [2] [%] | inhibition [3] | nuclei count [3] [%] | fluorescence slope [4] | NADPH fluorescence slope [5] | slope [6] | inhibition [7] | inhibition [8]
1 | CCCCn1c(SCC(=O)N2CC(=O)Nc3ccccc32)nnc1-c1ccoc1C | 494 | -7.7% (inactive) | 15.6% (inactive) | 114 | -146% (inactive) | 174 | -0.534 (inactive) | -3.6e-05 (inactive) | 0.00478 (inactive) | 13.2% (inactive) | 19.3% (inactive)
2 | Cc1ccccc1Cn1ccc(NC(=O)c2onc(C)c2Cl)n1 | 654 | -1.6% (inactive) | 28.9% (inactive) | 118 | -52.1% (inactive) | 106 | -0.425 (inactive) | -4.5e-05 (inactive) | 0.00472 (inactive) | -15.7% (inactive) | -37% (inactive)
3 | CC(CCc1ccccc1)NCc1ccncc1 (centres undefined) | 564 | 3% (inactive) | -1.8% (inactive) | 109 | -75.4% (inactive) | 130 | -0.409 (inactive) | -1.4e-05 (inactive) | 0.00748 (inactive) | 12.9% (inactive) | 23.5% (inactive)
4 | CCc1nc(SCC(=O)NCc2ccco2)c2c3c(sc2n1)CCCC3 | 586 | -2.1% (inactive) | 14.8% (inactive) | 85.9 | -21.9% (inactive) | 116 | -0.466 (inactive) | -1.1e-05 (inactive) | 0.00647 (inactive) | 15.3% (inactive) | 20.6% (inactive)
5 | COc1cccc(/C=N/n2cnnc2)c1OCc1ccccc1 | 473 | -2.6% (inactive) | -7% (inactive) | 104 | 2.5% (inactive) | 109 | -0.448 (inactive) | 1.1e-05 (inactive) | 0.00389 (inactive) | 20.5% (inactive) | 12.5% (inactive)
6 | CCCC(NC(=O)c1ccccc1)c1nc2ccccc2n1Cc1ccc(C(=O)OC)o1 (centres undefined) | 722 | 5.5% (inactive) | 7.1% (inactive) | 105 | -91.8% (inactive) | 119 | -0.372 (inactive) | -3.2e-06 (inactive) | 0.00315 (inactive) | 0.936% (inactive) | 16.6% (inactive)
7 | Cc1ccc2[nH]c(=O)c3cc(C(=O)NCCN4CCN(C)CC4)sc3c2c1 | 526 | -0.5% (inactive) | 2.4% (inactive) | 60 | -14.1% (inactive) | 116 | -0.229 (active) | -4.2e-06 (inactive) | 0.00573 (inactive) | 10.4% (inactive) | 90.4% (active)
8 | c1ccc(CNc2c3c(nc4ncnn24)CCCC3)nc1 | 912 | 2.1% (inactive) | -30.3% (inactive) | 102 | -39.1% (inactive) | 111 | -0.542 (inactive) | -9.4e-06 (inactive) | 0.00501 (inactive) | 15.7% (inactive) | 13.9% (inactive)
9 | COCCNC(=O)Cn1cc2c(n1)CCCCC2 | 623 | 5.8% (inactive) | -19.8% (inactive) | 110 | -23.5% (inactive) | 98.4 | -0.529 (inactive) | -8.7e-05 (inactive) | 0.00598 (inactive) | 7.33% (inactive) | 31.3% (inactive)
10 | CCOc1ccc(-c2cc(C(=O)N3CCN(c4ccccn4)CC3)c3ccccc3n2)cc1 | 619 | 7.9% (inactive) | -11.8% (inactive) | 86.4 | -19.3% (inactive) | 111 | -0.473 (inactive) | -6.7e-06 (inactive) | 0.00673 (inactive) | 34% (inactive) | -64.8% (inactive)
11 | CCCC(NC(=O)CNC(=O)C(C)(C)C)C(=O)O (centres undefined) (HELM PEPTIDE1{[CC(C)(C)C(=O)[*:2]].G.[CCCC(N[*:1])C(=O)O]}$$$$V2.0) | 678 | 0.5% (inactive) | 12.5% (inactive) | 104 | 63.7% (inactive) | 97.4 | -0.499 (inactive) | -1.3e-05 (inactive) | 0.00543 (inactive) | 14.8% (inactive) | 11.8% (inactive)
12 | CCOC(=O)c1cc(NC(=O)SCC(=O)O)c(C)nc1C | 762 | 5.1% (inactive) | -19.7% (inactive) | 111 | -99.8% (inactive) | 128 | -0.484 (inactive) | -3.2e-05 (inactive) | 0.0071 (inactive) | 7.76% (inactive) | 9.57% (inactive)
13 | O=C(NCC12CC3CC(C1)CC(CNC(=O)N1CCCC1)(C3)C2)N1CCCC1 | 633 | 2.2% (inactive) | 3.3% (inactive) | 92.2 | -37.7% (inactive) | 112 | -0.463 (inactive) | -6e-05 (inactive) | 0.00588 (inactive) | 19.1% (inactive) | 22.9% (inactive)
14 | C=CCn1c(SCC(=O)NC2CCCCC2)nnc1-c1sc(N)nc1C | 639 | -7.3% (inactive) | -12.7% (inactive) | 101 | -100% (inactive) | 125 | -0.516 (inactive) | -3.2e-05 (inactive) | 0.00387 (inactive) | 16.9% (inactive) | 16.4% (inactive)
15 | O=C(c1ccc2nc(N3CCCCC3)sc2c1)N1CCN(c2ccccn2)CC1 | 669 | -0.8% (inactive) | -24.8% (inactive) | 99.9 | 5% (inactive) | 118 | -0.589 (inactive) | 5.6e-06 (inactive) | 0.00632 (inactive) | -4.41% (inactive) | 3.71% (inactive)
16 | CCOc1ccc(-c2nc(C#N)c(N3CCN(C)CC3)o2)cc1 | 447 | 7.9% (inactive) | -9.4% (inactive) | 102 | -123% (inactive) | 127 | -0.415 (inactive) | -1.8e-05 (inactive) | 0.00522 (inactive) | 10.5% (inactive) | 11% (inactive)
17 | COc1ccc(C)cc1NS(=O)(=O)c1ccc(NS(=O)(=O)c2ccc(NC(C)=O)cc2)cc1 | 345 | -7.8% (inactive) | -15.2% (inactive) | 99.4 | -16.4% (inactive) | 119 | -0.514 (inactive) | -6e-05 (inactive) | 0.00545 (inactive) | 19.9% (inactive) | 24.8% (inactive)
18 | CN1CCc2c(sc3c2c(=O)n(-c2ccccc2)c2nnc(SCc4ccc(F)cc4)n32)C1 | 375 | 2.1% (inactive) | 9.2% (inactive) | 73.7 | -45% (inactive) | 210 | -0.608 (inactive) | -5.9e-06 (inactive) | 0.00622 (inactive) | 4.98% (inactive) | -12.6% (inactive)
19 | COc1ccc(N2CCN(C(=O)C(C)(C)Oc3ccc(Cl)cc3)CC2)cc1 | 651 | 5.8% (inactive) | 4.4% (inactive) | 96.2 | 0% (inactive) | 111 | -0.564 (inactive) | -4.3e-05 (inactive) | 0.00674 (inactive) | 2.83% (inactive) | 28.4% (inactive)
